The text below walks through data of PubChem BioAssay (NCI).

The panel holds about 79,000 compounds, 15% with a hit somewhere; the sample as a whole holds those more often. Values without a mark were called inactive. Calls of active or inactive are those of the source. Cut-off read from the data, not from the text of the source: active = growth inhibition above about 70%; inactive = the rest.

Assay [1] in a line: NCI Yeast Anticancer Drug Screen. Data for the rad50 strain (AID 155).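 Note: 0% = growth of vehicle-only cultures of the same strain.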 As to conditions: S. cerevisiae rad50 strain growth inhibition, stronger effect = higher value. The method, boiled down: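 Compounds were tested on a yeast strain with an engineered DNA damage repair alteration; the reported value is growth inhibition normalised to vehicle treatment.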
The nature of assay [2]: NCI Yeast Anticancer Drug Screen. Data for the mec2-1 strain (AID 157). As to conditions: S. cerevisiae mec2-1 strain, stronger effect = higher value. Put shortly:
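Mutant yeast (mec2-1) grown with compound; growth inhibition relative to vehicle control reported.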

Assay [3] in a line: NCI Yeast Anticancer Drug Screen. Data for the sgs1 mgt1 strain (AID 161).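 Note: 0% = growth of cultures given vehicle only.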 Particulars: S. cerevisiae sgs1 mgt1 strain, stronger effect = higher value. Put shortly:
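Yeast cells carrying a defined DNA-repair defect were exposed to test compounds. Growth inhibition was measured relative to vehicle-treated controls.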

The nature of assay [4]: NCI Yeast Anticancer Drug Screen. Data for the cln2 rad14 strain (AID 165).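 Note: 0% = growth equal to vehicle treated cultures.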 Particulars: S. cerevisiae cln2 rad14 strain, stronger effect = higher value. Put shortly:
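Readout is yeast growth inhibition versus vehicle-treated controls, using a strain with cln2 and rad14 alterations exposed to compound.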

Assay [5] is described as follows: NCI Yeast Anticancer Drug Screen. Data for the bub3 strain (AID 167). Particulars: S. cerevisiae bub3 mutant strain, stronger effect = higher value. The method, boiled down:
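Growth of a checkpoint-deficient yeast mutant is measured after compound exposure. Values represent inhibition relative to vehicle.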

A short description of assay [6]: NCI Yeast Anticancer Drug Screen. Data for the mlh1 rad18 strain (AID 175). Particulars: S. cerevisiae mlh1 rad18 strain growth inhibition, stronger effect = higher value. The method, boiled down: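 Genetically defined yeast (DNA repair-deficient) exposed to compounds; growth inhibition determined relative to vehicle.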
Setting [7] is: at 5.0 µM (retest, dose inferred, filed as 0.5).
[8] abbreviates: at 50.0 µM (retest, dose inferred, filed as 5.0).

In the case of `Cc1ccc(C2(C)CC/C(=N/O)c3cc(C)c(C)cc32)cc1C` (stereo not given), the growth inhibition in assay [1] (setting [7]) is 72% (active); in assay [1] (setting [8]) it was 89% (active); in assay [1] (at 50.0 µM), 90.5% (active); in assay [2] (setting [7]) it was 61%; in assay [2] (setting [8]), 88% (active); in assay [2] (at 50.0 µM), 90.8% (active). The growth inhibition in assay [3] (setting [7]) was 66%; in assay [3] (setting [8]), 90% (active); in assay [3] (at 50.0 µM), 88.7% (active); in assay [4] (setting [7]), 63%; in assay [4] (setting [8]), 91% (active); in assay [4] (at 50.0 µM), 91.2% (active). Besides, the growth inhibition in assay [5] (setting [7]) is 80% (active); in assay [5] (setting [8]), 92% (active); in assay [5] (at 50.0 µM), 87.9% (active); in assay [6] (setting [7]), 83% (active); in assay [6] (setting [8]), 92% (active); in assay [6] (at 50.0 µM), 90.5% (active).

`O=C(CSc1cc[o+]cc1)c1cccc([N+](=O)[O-])c1`: the growth inhibition in assay [1] (setting [7]) was 0%; in assay [1] (setting [8]) it was 49%; in assay [1] (at 50.0 µM) it was 65.8%; in assay [2] (setting [7]) it was 2%; in assay [2] (setting [8]) it was 87% (active); in assay [2] (at 50.0 µM), 81.8% (active). For the same compound, the growth inhibition is 4% in assay [3] (setting [7]); 86% (active) in assay [3] (setting [8]); 68% in assay [3] (at 50.0 µM); -5% in assay [4] (setting [7]); 53% in assay [4] (setting [8]); 78.5% (active) in assay [4] (at 50.0 µM). The growth inhibition was 4% in assay [5] (setting [7]); 92% (active) in assay [5] (setting [8]); 97.1% (active) in assay [5] (at 50.0 µM); -3% in assay [6] (setting [7]); 85% (active) in assay [6] (setting [8]); 93.5% (active) in assay [6] (at 50.0 µM).

For `O=C1c2cc(Br)cc(Br)c2NCCC1(Br)Br`, the growth inhibition is 99% (active) in assay [1] (setting [7]); 98% (active) in assay [1] (setting [8]); 97.7% (active) in assay [1] (at 50.0 µM); 98% (active) in assay [2] (setting [7]); 100% (active) in assay [2] (setting [8]); 99.1% (active) in assay [2] (at 50.0 µM). The growth inhibition in assay [3] (setting [7]) is 100% (active); in assay [3] (setting [8]) it was 99% (active); in assay [3] (at 50.0 µM), 97.8% (active); in assay [4] (setting [7]) it was 99% (active); in assay [4] (setting [8]), 98% (active); in assay [4] (at 50.0 µM), 98% (active). Also, the growth inhibition in assay [5] (setting [7]) was 99% (active); in assay [5] (setting [8]) it was 98% (active); in assay [5] (at 50.0 µM), 97.5% (active); in assay [6] (setting [7]) it was 100% (active); in assay [6] (setting [8]), 98% (active); in assay [6] (at 50.0 µM), 98.5% (active).

With `O=C(C[n+]1ccccc1)N=N/C(C(=O)Nc1c(Cl)c(O)c2ccccc2c1O)=C1/C(=O)Oc2cc(O)ccc2C1=O`, the growth inhibition in assay [1] (setting [7]) was 15%; in assay [1] (setting [8]) it was 98% (active); in assay [1] (at 50.0 µM), 97.3% (active); in assay [2] (setting [7]) it was 23%; in assay [2] (setting [8]), 98% (active); in assay [2] (at 50.0 µM), 95.8% (active). Besides, the growth inhibition in assay [3] (setting [7]) was 19%; in assay [3] (setting [8]), 98% (active); in assay [3] (at 50.0 µM), 93% (active); in assay [4] (setting [7]) it was -15%; in assay [4] (setting [8]), 96% (active); in assay [4] (at 50.0 µM) it was 68.5%. Also, the growth inhibition is 24% in assay [5] (setting [7]); 98% (active) in assay [5] (setting [8]); 90.8% (active) in assay [5] (at 50.0 µM); 27% in assay [6] (setting [7]); 97% (active) in assay [6] (setting [8]); 94.6% (active) in assay [6] (at 50.0 µM).

As for `Clc1ccc(/C=N\Nc2c3ccccc3nc3ccccc23)cc1Cl`, the growth inhibition in assay [1] (setting [7]) was -5%; in assay [1] (setting [8]), 25%; in assay [1] (at 50.0 µM), 71% (active); in assay [2] (setting [7]), 13%; in assay [2] (setting [8]), 21%; in assay [2] (at 50.0 µM), 14.6%. Further, the growth inhibition in assay [3] (setting [7]) is 1%; in assay [3] (setting [8]) it was 38%; in assay [3] (at 50.0 µM) it was 58.4%; in assay [4] (setting [7]), -3%; in assay [4] (setting [8]) it was 4%; in assay [4] (at 50.0 µM), 11.9%. The growth inhibition in assay [5] (setting [7]) is 13%; in assay [5] (setting [8]) it was 44%; in assay [5] (at 50.0 µM) it was 28.1%; in assay [6] (setting [7]), 1%; in assay [6] (setting [8]), 57%; in assay [6] (at 50.0 µM), 61.8%.

Turning to `Cc1cc(NC(=S)SCc2ccc3c(c2)OCO3)ccc1Cl`, the growth inhibition in assay [1] (setting [7]) was 31%; in assay [1] (setting [8]) it was 98% (active); in assay [1] (at 50.0 µM) it was 91.5% (active); in assay [2] (setting [7]) it was 16%; in assay [2] (setting [8]), 99% (active); in assay [2] (at 50.0 µM), 91.8% (active). Further, the growth inhibition was 44% in assay [3] (setting [7]); 98% (active) in assay [3] (setting [8]); 91.5% (active) in assay [3] (at 50.0 µM); 38% in assay [4] (setting [7]); 98% (active) in assay [4] (setting [8]); 89.7% (active) in assay [4] (at 50.0 µM). Also, the growth inhibition in assay [5] (setting [7]) is 52%; in assay [5] (setting [8]) it was 99% (active); in assay [5] (at 50.0 µM), 91% (active); in assay [6] (setting [7]), 24%; in assay [6] (setting [8]), 97% (active); in assay [6] (at 50.0 µM), 90.2% (active).

`O=[N+]([O-])c1ccc(C(Nc2ccccc2)c2ccc3cccnc3c2O)cc1` (stereo not given): the growth inhibition in assay [1] (setting [7]) is -5%; in assay [1] (setting [8]), 83% (active); in assay [1] (at 50.0 µM), 71.9% (active); in assay [2] (setting [7]), -1%; in assay [2] (setting [8]), 82% (active); in assay [2] (at 50.0 µM), 80% (active). Besides, the growth inhibition is -10% in assay [3] (setting [7]); 85% (active) in assay [3] (setting [8]); 76% (active) in assay [3] (at 50.0 µM); -37% in assay [4] (setting [7]); 79% (active) in assay [4] (setting [8]); 81.3% (active) in assay [4] (at 50.0 µM). Besides, the growth inhibition is -11% in assay [5] (setting [7]); 85% (active) in assay [5] (setting [8]); 58.6% in assay [5] (at 50.0 µM); 4% in assay [6] (setting [7]); 85% (active) in assay [6] (setting [8]); 82.2% (active) in assay [6] (at 50.0 µM).

In the case of `CC1(C)[C@@H]2CC[C@]1(C)[C@@H](OC(=O)CSC#N)C2`, the growth inhibition is 92% (active) in assay [1] (setting [7]); 99% (active) in assay [1] (setting [8]); 99.4% (active) in assay [1] (at 50.0 µM); 74% (active) in assay [2] (setting [7]); 100% (active) in assay [2] (setting [8]); 99.6% (active) in assay [2] (at 50.0 µM). The growth inhibition in assay [3] (setting [7]) is 98% (active); in assay [3] (setting [8]), 100% (active); in assay [3] (at 50.0 µM), 99.3% (active); in assay [4] (setting [7]), 24%; in assay [4] (setting [8]), 99% (active); in assay [4] (at 50.0 µM), 98.8% (active). Further, the growth inhibition in assay [5] (setting [7]) is 95% (active); in assay [5] (setting [8]), 100% (active); in assay [5] (at 50.0 µM) it was 99.6% (active); in assay [6] (setting [7]), 75% (active); in assay [6] (setting [8]), 99% (active); in assay [6] (at 50.0 µM), 99.2% (active).

For the compound `C=C(Br)CN(CC)CC`, the growth inhibition in assay [1] (setting [7]) was -151%; in assay [1] (setting [8]), -185%; in assay [1] (at 50.0 µM), -16.6%; in assay [2] (setting [7]), -48%; in assay [2] (setting [8]), -54%; in assay [2] (at 50.0 µM), -15.7%. For the same compound, the growth inhibition in assay [3] (setting [7]) was -64%; in assay [3] (setting [8]) it was -67%; in assay [3] (at 50.0 µM), -5.55%; in assay [4] (setting [7]), -51%; in assay [4] (setting [8]) it was -63%; in assay [4] (at 50.0 µM), 11.7%. The growth inhibition in assay [5] (setting [7]) was -69%; in assay [5] (setting [8]) it was -72%; in assay [5] (at 50.0 µM) it was -0.5%; in assay [6] (setting [7]) it was -130%; in assay [6] (setting [8]), -170%; in assay [6] (at 50.0 µM) it was -3.5%.

`O=C1CCSC(=S)N1c1ccccc1C(F)(F)F`: the growth inhibition in assay [1] (setting [7]) was 7%; in assay [1] (setting [8]) it was 99% (active); in assay [1] (at 50.0 µM), 99.1% (active); in assay [2] (setting [7]) it was 4%; in assay [2] (setting [8]) it was 99% (active); in assay [2] (at 50.0 µM), 99.5% (active). Also, the growth inhibition in assay [3] (setting [7]) is 9%; in assay [3] (setting [8]) it was 99% (active); in assay [3] (at 50.0 µM), 99.5% (active); in assay [4] (setting [7]) it was 7%; in assay [4] (setting [8]), 98% (active); in assay [4] (at 50.0 µM) it was 98.6% (active). Further, the growth inhibition in assay [5] (setting [7]) is 0%; in assay [5] (setting [8]), 99% (active); in assay [5] (at 50.0 µM), 99.2% (active); in assay [6] (setting [7]) it was 1%; in assay [6] (setting [8]), 99% (active); in assay [6] (at 50.0 µM), 99.3% (active).
